PubChem BioAssay (Tox21)
Results filed as inconclusive are left out. Active and inactive are the calls of the source. Unless noted, calls follow the shape of the dose curve; as a rule, active = well fitted curve in the direction sought with a large enough effect in the repeat runs; inconclusive = weak or mixed curves; inactive = no such curve, though single readings can be large; an effect the other way counts as inactive or inconclusive.

Tests used:
[1] = qHTS assay for small molecule agonists of the p53 signaling pathway - cell viability (AID 651633; calls by dose curve;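 also: p53RE-bla HCT reporter cells with a stable beta-lactamase p53 reporter; series mostly up to about 83 µM; nearly all actives have a fitted effect of over 30% in size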)
Procedure, shortened: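 p53RE-bla cells, seeded at 4,000 per well and rested 5 h at 37 C/5% CO2, received compounds in DMSO for 16 h at 37 C. CellTiter-Glo was then added, and luminescence was read after 30 min at room temperature to gauge cytotoxicity.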

[2] = qHTS assay for small molecules that induce genotoxicity in human embryonic kidney cells expressing luciferase-tagged ATAD5 - cell viability (AID 651634; calls by dose curve; also: nearly all actives have a fitted effect of over 25% in size)
Procedure, shortened: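 Viability read: CellTiter-Fluor fluorescence, 30 min at 37C. Cells: HEK293T, luciferase-tagged ATAD5. Exposure: 15.5 hr, 37C, 5% CO2, compound or DMSO vehicle.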

[3] = qHTS assay for small molecule disruptors of the mitochondrial membrane potential (AID 720635); also: potency is read from the fitted curve at half-maximal effect
Procedure, shortened: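 HepG2 cells (2,000/well) attached overnight at 37C, then took compound for 1 hr at 37C, 5% CO2. Mito-MPS dye was added for 30 min; fluorescence was read at 490/535 nm (monomers) and 540/590 nm (aggregates).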

[4] = qHTS assay to test for compound auto fluorescence at 590 nm (red) in HepG2 cells (AID 720674)
Procedure, shortened: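 Compound auto-fluorescence is scored relative to Rose Bengal sodium, measured at 540/590 nm in live HepG2 cultures after 1 hr compound contact (37 C, 5% CO2).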

[5] = qHTS assay to test for compound auto fluorescence at 535 nm (green) in HepG2 cells (AID 720675)
[6] = qHTS assay to test for compound auto fluorescence at 460 nm (blue) in HEK293 cells (AID 720678)
Procedure, shortened: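 Triamterene serves as the blue fluorophore standard. Compound signal at 405/460 nm is read in HEK293 wells (2,000 cells, 10% dialyzed FBS) after overnight treatment at 37C.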

[7] = qHTS assay to test for compound auto fluorescence at 590 nm (red) in HEK293 cells (AID 720679)
Procedure, shortened: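 We plated HEK293 cells in 10% dialyzed FBS medium, let them adhere for 4-5 hr, then added 23 nL compound. Overnight at 37C and 5% CO2 preceded fluorescence measurement at 540/590nm.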

[8] = qHTS assay to test for compound auto fluorescence at 535 nm (green) in HEK293 cells (AID 720680)
[9] = qHTS assay to test for compound auto fluorescence at 460 nm (blue) in HEK293 cell free culture (AID 720681)
Procedure, shortened: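 Test compounds were pinned into cell-free culture medium (DMEM with 10% FBS) and fluorescence was read directly at Ex/Em 405/460 nm. Signals were expressed as fluorescence equivalents of triamterene, with DMSO vehicle as control.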

[10] = qHTS assay to test for compound auto fluorescence at 535 nm (green) in HEK293 cell free culture (AID 720682)
Procedure, shortened: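 Using fluorescein as calibrant, autofluorescence was quantified at 485/535 nm in cell-free DMEM containing 10% FBS after pintool addition of compound or vehicle.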

[11] = qHTS assay to test for compound auto fluorescence at 590 nm (red) in HEK293 cell free culture (AID 720683)
Procedure, shortened: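 Tox21 10K library compounds were pinned into cell-free DMEM with 10% FBS and fluorescence was read at excitation 540 nm. Activity is expressed as Rose Bengal sodium equivalency.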

[12] = qHTS assay to test for compound auto fluorescence at 590 nm (red) in HepG2 cell free culture (AID 720684)
Procedure, shortened: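 Measured in medium alone (MEM containing 10% FBS) following pintool addition of compound; emission at 590 nm with 540 nm excitation, referenced to Rose Bengal sodium.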

[13] = qHTS assay to test for compound auto fluorescence at 460 nm (blue) in HepG2 cell free culture (AID 720685)
Procedure, shortened: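 Compound (23 nL) or DMSO pinned into cell-free MEM with 10% FBS; blue fluorescence read at 405/460 nm excitation/emission, expressed as auto-fluorescence equivalency to triamterene.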

[14] = qHTS assay to test for compound auto fluorescence at 535 nm (green) in HepG2 cell free culture (AID 720686)
[15] = qHTS assay to test for compound auto fluorescence at 460 nm (blue) in HepG2 cells (AID 720687)
Procedure, shortened: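 Cells (2,000/well in MEM with 10% FBS) attached overnight at 37 C, then were exposed to compound or DMSO for 1 hr at 37 C, 5% CO2. Fluorescence read at Ex/Em 405/460 nm, expressed as triamterene-equivalent signal.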

[16] = qHTS assay for small molecules that induce genotoxicity in human embryonic kidney cells expressing luciferase-tagged ATAD5 (AID 651632); also: nearly all actives have a fitted effect of over 15% in size
Procedure, shortened: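 Luminescent reporter readout, HEK293T ATAD5-luc line: 16 hr drug exposure (37C, 5% CO2) followed by Amplite, 30 min RT.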

[17] = qHTS assay for small molecule disruptors of the mitochondrial membrane potential - cell viability (AID 720634; calls by dose curve;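 also: human HepG2 liver cancer cells; series mostly up to about 83 µM; nearly all actives have a fitted effect of over 20% in size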)
Procedure, shortened: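 HepG2, 1 hr compound, 37 C. ATP luminescence via CellTiter-Glo, 30 min RT, same well as m-MPI.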

[18] = target: Glucocorticoid receptor (Homo sapiens) (UniProt P04150); assay: qHTS assay to identify small molecule agonists of the glucocorticoid receptor (GR) signaling pathway (AID 720691; active = well fitted activation curve with a large enough effect in the signal ratio in the repeat runs, not every such curve was filed as active; the % refers to the signal ratio)
Procedure, shortened: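 qHTS in GR-bla HeLa cells: 4 h settling at 37 C/5% CO2, 18 h compound incubation at 37 C, 2 h LiveBLAzer B/G FRET substrate at room temperature, fluorescence intensity measured.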

[19] = target: Glucocorticoid receptor (Homo sapiens) (UniProt P04150); assay: qHTS assay to identify small molecule antagonists of the glucocorticoid receptor (GR) signaling pathway (AID 720692; active = well fitted inhibition curve with a large enough effect in the signal ratio in the repeat runs, not every such curve was filed as active; the % refers to the signal ratio)
Procedure, shortened: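 Inhibition of glucocorticoid signalling is measured in HeLa cells with a GRE-controlled beta-lactamase reporter; cells are co-treated with compound and 5 nM dexamethasone (final) for 18 h before FRET substrate readout.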
% is scaled to controls: 0 for no effect and ±100 for the full control effect.

Glucocorticoid receptor (Homo sapiens), sequence (P04150 whole entry, looked up): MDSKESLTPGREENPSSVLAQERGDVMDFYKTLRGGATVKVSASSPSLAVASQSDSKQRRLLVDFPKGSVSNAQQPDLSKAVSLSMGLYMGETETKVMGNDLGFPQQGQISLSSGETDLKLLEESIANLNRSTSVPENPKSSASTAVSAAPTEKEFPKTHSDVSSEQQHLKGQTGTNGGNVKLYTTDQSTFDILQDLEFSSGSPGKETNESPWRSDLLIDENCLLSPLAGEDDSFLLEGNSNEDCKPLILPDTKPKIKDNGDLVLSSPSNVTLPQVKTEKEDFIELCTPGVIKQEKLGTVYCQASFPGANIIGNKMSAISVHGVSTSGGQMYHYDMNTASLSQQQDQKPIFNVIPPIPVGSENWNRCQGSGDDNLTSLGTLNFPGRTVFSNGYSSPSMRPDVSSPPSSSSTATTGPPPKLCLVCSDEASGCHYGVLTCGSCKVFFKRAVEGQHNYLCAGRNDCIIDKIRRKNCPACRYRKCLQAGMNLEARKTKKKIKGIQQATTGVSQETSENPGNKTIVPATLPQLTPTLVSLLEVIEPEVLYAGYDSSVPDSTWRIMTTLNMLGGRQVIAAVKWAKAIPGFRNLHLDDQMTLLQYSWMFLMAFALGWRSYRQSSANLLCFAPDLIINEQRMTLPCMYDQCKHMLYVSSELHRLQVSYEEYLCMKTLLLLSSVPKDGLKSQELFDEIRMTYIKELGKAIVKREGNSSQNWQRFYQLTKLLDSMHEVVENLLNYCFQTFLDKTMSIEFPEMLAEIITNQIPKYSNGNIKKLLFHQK

O=C1c2ccccc2C(=O)c2cc(O)ccc21
active: Potency [3] 1.94 µM
inactive: Potency [1] | Potency [2] | outcome [4] | outcome [5] | outcome [6] | outcome [7] | outcome [8] | outcome [9] | outcome [10] | outcome [11] | outcome [12] | outcome [13] | outcome [14] | outcome [15]

CC1=C(C/C=C(\C)CCC[C@H](C)CCC[C@H](C)CCCC(C)C)C(=O)c2ccccc2C1=O
inactive: Potency [16] | Potency [1] | outcome [17] | outcome [4] | outcome [5] | outcome [6] | outcome [7] | outcome [8] | outcome [9] | outcome [10] | outcome [11] | outcome [13] | outcome [14] | outcome [15] | Potency [18] | Potency [19]

CC(C)c1ccc2ncccc2c1
inactive: Potency [16] | outcome [17] | outcome [4] | outcome [5] | outcome [6] | outcome [7] | outcome [8] | outcome [9] | outcome [10] | outcome [11] | outcome [12] | outcome [13] | outcome [14]

CCCOC(=O)CC
inactive: Potency [16] | Potency [1] | Potency [2] | outcome [17] | outcome [4] | outcome [5] | outcome [7] | outcome [8] | outcome [9] | outcome [10] | outcome [11] | outcome [12] | outcome [13] | outcome [14] | outcome [15] | Potency [18] | Potency [19]

COC(=O)C1=C(C)NC(C)=C(C(=O)OC(C)C)C1c1cccc2nonc12 (stereo not drawn)
inactive: Potency [16] | Potency [1] | outcome [17] | fluorescence, relative to Rose Bengal [4] 0.351% [at 18.6 µM] | fluorescence, % of fluorescein control [5] 0.024% [at 18.6 µM] | fluorescence, % of triamterene [6] -0.009% [at 18.6 µM] | fluorescence, % of fluorescein [8] -0.0539% [at 18.6 µM] | fluorescence, % of fluorescent control [9] 0.0173% [at 18.6 µM] | activity change [10] 0.0719% [at 18.6 µM] | fluorescence, % of fluorescent control [11] -0.0484% [at 18.6 µM] | fluorescence, % of Rose Bengal [12] -0.0514% [at 18.6 µM] | fluorescence, % of fluorescent control [13] -0.0347% [at 18.6 µM] | fluorescence, % of fluorescein control [14] -0.0109% [at 18.6 µM] | fluorescence, % of fluorescent control [15] 0.0339% [at 18.6 µM] | Potency [18]

CC1=NN(c2cccc(S(=O)(=O)O)c2)C(=O)C1
inactive: Potency [16] | Potency [2] | outcome [17] | outcome [4] | outcome [5] | outcome [6] | outcome [8] | outcome [9] | outcome [10] | outcome [11] | outcome [12] | outcome [13] | outcome [14] | Potency [18] | Potency [19]

CCCCc1nc(Cl)c(CO)n1Cc1ccc(-c2ccccc2-c2nn[nH]n2)cc1
inactive: Potency [16] | Potency [1] | Potency [2] | outcome [17] | outcome [4] | outcome [5] | outcome [6] | outcome [7] | outcome [8] | outcome [9] | outcome [10] | outcome [11] | outcome [13] | outcome [14] | outcome [15] | Potency [18] | Potency [19]

Cc1ncc(COP(=O)(O)O)c(C=O)c1O
inactive: Potency [16] | Potency [1] | outcome [17] | Potency [3] | outcome [4] | outcome [5] | outcome [6] | outcome [7] | outcome [8] | outcome [9] | outcome [10] | outcome [11] | outcome [12] | outcome [13] | outcome [15] | Potency [18] | Potency [19]

CC(=O)OCC(=O)[C@@]1(O)[C@H](C)C[C@H]2[C@@H]3CCC4=CC(=O)C=C[C@]4(C)[C@@]3(F)[C@@H](O)C[C@@]21C
inactive: Potency [16] | Potency [1] | Potency [2] | outcome [17] | outcome [5] | outcome [6] | outcome [7] | outcome [8] | outcome [9] | outcome [10] | outcome [11] | outcome [13] | outcome [14]
